Screen size: about 290,000 compounds; about 3,200 (1.1%) were called active. Cut-off read from the data, not from the text of the source: active = inhibition above about 60%; inactive = the rest. Shown is part of a subset that was picked to be rich in actives.
biological target: Phosphoethanolamine/phosphocholine phosphatase (Homo sapiens) (UniProt Q8TCT1); experiment: PubChem AID 1565; details: recombinant PHOSPHO1, absorbance phosphatase assay; at 13.3 µM; stronger effect = higher value
Sequence (Q8TCT1 whole entry, looked up): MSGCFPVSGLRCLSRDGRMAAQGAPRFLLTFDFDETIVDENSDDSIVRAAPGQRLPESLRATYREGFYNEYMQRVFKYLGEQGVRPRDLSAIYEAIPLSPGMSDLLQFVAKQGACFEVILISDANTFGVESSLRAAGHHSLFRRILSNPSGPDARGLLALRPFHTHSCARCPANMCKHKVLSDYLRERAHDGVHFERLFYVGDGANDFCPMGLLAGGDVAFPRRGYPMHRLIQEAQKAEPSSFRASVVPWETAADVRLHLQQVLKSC

inhibition, inactive:
CCOc1ccc(S(=O)(=O)Nc2ccc(S(=O)(=O)Nc3cc(OC)ccc3OC)cc2)cc1 -2.6%
Cc1ccccc1-c1n[nH]c(=S)n1C -137%
COC(=O)C1CCCCN1C(=O)c1ccc(OC2CCN(C(C)=O)CC2)c(OC)c1 (configuration not stated) 57.6%
CCc1cc(-c2n[nH]c(=S)n2CC(C)C)cs1 -17%
Cc1ccc(C)c(NC(=O)c2cc(-c3cc(C)cc(C)c3O)n[nH]2)c1 41.9%
COC(=O)c1ccc(CN2CCCC(C(=O)Nc3cccc(-n4cnnn4)c3)C2)cc1 (configuration not stated) 22.6%
CCCSc1nc2sc3c(c2c(=O)n1-c1ccc(OC)cc1)CCN(C)C3 31.6%
O=C(c1cccc(-n2cccc2)c1)N1CCN(S(=O)(=O)c2ccc(F)cc2)CC1 -102%
COc1ccc(OCc2nnc3n2N=C(c2ccccc2)C(CC(=O)O)S3)cc1 (configuration not stated) -69.6%
O=C(Nc1ccc(C2CC2(Cl)Cl)cc1)c1cccc([N+](=O)[O-])c1 (configuration not stated) -31.5%
COc1ccc(NC(=O)CSc2nnc(-c3cccs3)n2Cc2ccco2)cc1OC 19.4%
COc1ccc(Cc2n[nH]c(=S)n2NC(=O)Nc2ccc(C)cc2)cc1 36.2%
CCc1ccc(N(C(=O)c2csnn2)C(C(=O)NC2CCCCC2)c2ccncc2)cc1 (configuration not stated) 41.6%
O=C(CSc1nnc(Cc2ccccc2)n1-c1ccccc1)N1CCOCC1 -9.6%
O=C(NNS(=O)(=O)c1ccc(F)cc1)C1CCCCC1 18.4%
COc1ccc(OC)c(NC(=O)C2CCCN2S(=O)(=O)c2cccc3nsnc23)c1 (configuration not stated) 20.7%
COC(=O)c1cc(C(=O)NC(C)C2CC3CCC2C3)cc([N+](=O)[O-])c1 (configuration not stated) 26.5%
CCOC(=O)N1CCN(C(=O)CSc2nnc(-c3c[nH]c4ccccc34)n2CCOC)CC1 25.5%
COc1cccc(NC(=O)CCNS(=O)(=O)c2ccc3c(c2)oc(=O)n3C)c1 59.6%
COc1ccc(/C=N/NC(=O)C2CC2)c(OC)c1OC 21.2%
CCCn1c(C2CCCN2c2nc(-c3ccc(OC)cc3)cs2)nc2ccccc21 (configuration not stated) -1.7%
Cc1ccc(S(=O)(=O)Nc2nc3ccccc3nc2N2CCc3ccccc3C2)cc1 10.5%
C=CCN1CN(S(=O)(=O)c2ccc(OC)cc2)c2nc3ccccc3nc21 4.7%
Cn1c(=O)n(C)c2cc(NS(=O)(=O)c3ccc(F)cc3)ccc21 38.9%
Cc1sc2ncn(CC(=O)NCCCC(=O)NCc3ccc(F)cc3)c(=O)c2c1C 31.9%
COc1ccc(C(=O)N2CCCN(C)CC2)c(OC)c1 -0.8%
N#Cc1ccc(C2N=C(c3ccccc3)NO2)cc1 (configuration not stated) 30.4%
Clc1cc(NC2CCCCC2)ncn1 -10.9%
COc1cccc(NC(=O)c2nn(C34CC5CC(CC(C5)C3)C4)cc2[N+](=O)[O-])c1 6.2%
Cc1cc(=O)oc2c3c(cc(OCC(=O)NCc4ccccn4)c12)OC(C)(C)CC3 34.3%
CC(C)[C@@H]1COC(c2cccc(C3=N[C@H](C(C)C)CO3)c2)=N1 -1.7%
C=CCCC(=O)Nc1nc(C)c(-c2csc(Nc3ccc(Cl)cc3)n2)s1 -1.4%
Cc1cc2ccccc2n2c(SCC(=O)N3CCN(C(=O)c4ccco4)CC3)nnc12 3.7%
Cc1ccc(NC(=O)CN(C)C(=O)COC(=O)C(C)(C)Oc2ccc(Cl)cc2)cc1 14.5%
Cc1cccnc1CCNC(=O)C1CCC(=O)N(Cc2cccc(F)c2)C1 (configuration not stated) 24%
CC(C)Oc1ccc(C(CC(=O)N2CCOCC2)C(C)C)cc1 (configuration not stated) 52.2%
COc1ccccc1OCCOc1ccc(/C=C2\C(=N)N3N=C(C)SC3=NC2=O)cc1 19.1%
O=C(CNc1cccc(S(=O)(=O)N2CCCCC2)c1)Nc1ccccc1F 42.8%
Cc1cccc(-c2noc(-c3ccc(F)cc3)n2)c1 -3.7%
Cc1ccccc1-c1n[nH]c(=S)n1/N=C/c1ccc(-c2ccccc2Br)o1 -60.1%
CCn1cc(/C=C(\NC(=O)c2cc(OC)c(OC)c(OC)c2)C(=O)N2CCN(C)CC2)c2ccccc21 49.6%
CN(Cc1c(F)cccc1Cl)S(=O)(=O)c1cccs1 -15.8%
COc1cccc(CNC(=O)C2CCCN(c3ncnc4c3nc3n4CCCCC3)C2)c1 (configuration not stated) -55.9%
CC1CCN(C(=S)NC(=O)c2ccccc2Br)CC1 17.4%
O=C(Nc1nccs1)C1CCCN1S(=O)(=O)c1cccc2cccnc12 (configuration not stated) 2.7%
CCn1cc(CCC(=O)NCc2ccc(F)cc2)c2ccccc21 38.1%
O=S1(=O)CCOC[C@H](CC2CCCCC2)N1Cc1ccc(F)cc1 4%
CCn1c(SCC(=O)NCC2CCCO2)nc2cc(S(=O)(=O)N3CCCCC3)ccc21 (configuration not stated) 14.5%
N#Cc1ccc(S(=O)(=O)NCC(=O)OCC(=O)NCCc2ccccc2)cc1 28.7%
Cc1ccc(-n2c(-c3ccc(Cl)cc3)n[nH]c2=S)cc1 -46.5%
Cc1nn(C(C)C(=O)NCCC2=CCCCC2)c(=O)c2nn(-c3ccccc3)c(C)c12 (configuration not stated) 54.1%
CCCNC(=O)C(=O)Nc1cc2c3c(c1)CCC(=O)N3CCC2 54.7%
COc1ccc(NC(=O)C2CCC(CNS(=O)(=O)c3csc(C(N)=O)c3)CC2)cc1OC (configuration not stated) 48.8%
O=C(/C=C/c1cccc(C(F)(F)F)c1)N1CCN(c2ccccn2)CC1 23.3%
O=C(c1ccc(CS(=O)(=O)c2ccccc2)o1)N1CCN(c2ccccc2)CC1 2.1%
S=c1[nH]nc(-c2cccs2)n1/N=C/c1cccs1 56.2%
Cc1ccc(CN2CCC(n3nccc3NC(=O)CCCc3ccccc3)CC2)o1 2.6%
O=C(CSc1nnc2c(n1)[nH]c1ccccc12)NC1CCCCC1 3.6%
N#C/C=C/N1CCN(Cc2ccc3c(c2)OCO3)CC1 15.6%
Cc1ccc2nc(-c3ccc(NC(=O)c4cccnc4)cc3)oc2c1 30.4%
CCn1c(SCC(=O)c2ccc3ccccc3c2)nnc1-c1cccs1 17.7%
Cc1onc(C(=O)NN)c1C(=O)N1CCN(C(c2ccccc2)c2ccccc2)CC1 -25.8%
COC(=O)C1=C(C)NC(=O)/C1=C/c1ccc(CNS(=O)(=O)c2ccc(C)cc2)o1 41.2%
Cc1nnc(SCC(=O)NNC(=O)c2ccc(Cl)cc2)n1CC1CCCO1 (configuration not stated) 14.8%
Cc1ccc(NC(=O)CSc2nnc(-c3cnccn3)n2Cc2ccco2)cc1C -3.2%
Cc1c(CCC(=O)N[C@@H](CC(C)C)C(=O)O)c(=O)oc2c(C)c3oc4c(c3cc12)CCCC4 31.6%
COc1ccc(C(=O)NNC(=S)NC(=O)c2ccccc2)cc1 19.1%
Cc1nn(CCCC(=O)NCc2ccccc2Cl)c(=O)c2nccn12 35.7%
Cc1ccc2[nH]c(=O)c(CC(=O)O)c(-c3ccccc3)c2c1 7.8%
Cc1c(Cl)cccc1NC(=O)CCC(=O)N/N=C/c1ccco1 32.7%
COc1ccc(-n2c(-c3ccc(OC)c(OC)c3)n[nH]c2=S)cc1 -135%
Cn1c(SCC(=O)N2CCCC2)nnc1-c1ccc2c(c1)OCO2 35%
CC(C)(C)c1ccc(/C=C/C(=O)NCCCn2ccnc2)cc1 33.7%
Cc1ccc(N2CCN(c3ccc([N+](=O)[O-])cn3)CC2)c(C)c1 19.7%
O=C(O)c1[nH]c2ccccc2c1C(c1cccc(O)c1)c1c(C(=O)O)[nH]c2ccccc12 14.1%
Cc1nc2ccc(C(=O)N3CCN(c4ccccc4)CC3)cc2s1 -38.4%
Nc1nnc(SCn2nnc3ccccc3c2=O)s1 16.1%
O=Cc1c(NCCc2cccc(F)c2)c2ccccc2[nH]c1=O 19.2%

inhibition, active:
CCOC(=O)c1c(-n2cnnn2)sc(C)c1C 98.7%
Cc1cccc(NC(=O)c2cccc(C(F)(F)F)c2)c1 66.2%
Cc1ccc(NC(=O)C2CCCN2S(=O)(=O)c2cccc3cccnc23)c(C)c1 (configuration not stated) 70.1%
CC(Oc1ccc2ccccc2c1)C(=O)NNC(=S)NC(=O)c1ccco1 (configuration not stated) 96.9%
O=C(NNC(=S)Nc1ccc(F)cc1)[C@H]1C[C@@H]1c1ccccc1 76.8%
CSCCC(NC(=O)c1ccc(=O)n(C)n1)c1nc2ccccc2[nH]1 (configuration not stated) 79.8%
CCCCSc1nnc2c(n1)OC=Nc1ccccc1-2 60.8%
O=C(CSc1nnc(-c2cnccn2)n1Cc1ccco1)c1ccc(Cl)c(Cl)c1 85.4%
COCCNC(=O)NC(=O)COC(=O)C1(c2ccc(Cl)cc2)CC1 62.9%
C/C(=N\Nc1cccc(C(=O)O)c1)c1ccc2c(c1)Nc1ccccc1S2 81.3%
S=c1[nH]nc2c3c4c(sc3ncn12)CCCC4 106%
COCCOC(=O)c1sc(=S)n(CCOC)c1N 76.4%
CCOC(=O)c1c(C)n(C)c2ccc(OC)c(NC(=O)CN3CCC4(CC3)OCCO4)c12 96.8%
CC1CCCC(NC(=O)CSc2nccn2C)C1C (configuration not stated) 92.3%
CC(NC(=O)CSc1nc2c(cc1C#N)CN(C)CC2)c1ccccc1 (configuration not stated) 95.3%
O=C(NCc1ccc(Cl)cc1)c1cc2c(nc3sccn32)s1 66.1%
COc1ccc(C(=O)CSc2nnc(COc3ccccc3)n2Cc2ccco2)cc1 91.7%
Cn1c(=O)oc2cc(S(=O)(=O)NCCC(=O)NCc3ccccc3Cl)ccc21 75.4%
COCc1ccc(CN2CCC(Oc3ccc(C(=O)NCc4ccccn4)cc3)CC2)o1 61%
